Pf growth 96h: P. falciparum growth inhibition at 96 hour, primary screen for plastid delayed-death inhibitors; P. falciparum luciferase reporter growth, 96 h; Potency, µM (titrated, usually from 28.7 µM), inactives show at the highest dose activity change, negative = inhibition, actives largely listed as inhibitors; 320,000 compounds, 6.9% hits; AID 504834; note: potency is the fitted concentration of half-maximal effect; % is set by controls: 0 for no effect and ±100 for the full control effect
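P. falciparum expressing integrated firefly luciferase, in erythrocytes at 2% hematocrit, 0.05% parasitemia, incubated with compounds 96 h at 37 C, 5% CO2. Growth inhibition read as loss of luminescence; two-generation exposure targets delayed-death apicoplast inhibitors.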
AMA1 RON2 block: inhibitors of Plasmodium falciparum AMA1-RON2 interaction | AlphaScreen AMA1-biotinylated RON2 peptide binding | Potency, µM (highest dose often 58.2 µM), for inactives: at the highest dose activity change, negative = inhibition, most hits filed as inhibitors | 360,000 compounds, 0.2% hits;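 note: potency is the fitted concentration of half-maximal effect; 0% = vehicle wells and -100% = peptide control; nearly all actives have a fitted effect of over 45% in size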
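AMA1 (3D7) with his tag at 25 nM final met compounds first, then biotinylated RON2 peptide at 25 nM; detection used donor plus acceptor beads, 10 µg/mL apiece, read by AlphaScreen after 30 min at room temperature.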
Pf growth 48h: inhibits P. falciparum growth in the first generation, 48 h | Potency, µM (top dose mostly 28.7 µM), for inactives: top-dose activity change, negative = inhibition, actives largely listed as inhibitors | AID 504832 | 310,000 compounds, 5.9% hits | P. falciparum luciferase growth in erythrocytes, 48 h; note: potency is the fitted concentration of half-maximal effect; % is set by controls: 0 for no effect and ±100 for the full control effect
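A one-generation exposure of luciferase-tagged malaria parasites in RPMI 1640/Albumax erythrocyte culture, 37 C and 5% CO2. Inhibition is inferred from decreased luminescence after adding detection reagent.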
Cycloheximide cs: counter-screen hit for Shiga toxin inhibitors, cycloheximide; cell reporter, cycloheximide protein synthesis inhibition counterscreen; max response, %; 300,000 compounds, 12% hits; in the data active = max response mostly above about 13%, no sharp cut-off; inactive = mostly below about 14%; note: read at 38.3 µM for the half of the compounds with a filed dose; 0% is about no effect
SARS PLpro yeast: inhibitors of SARS-CoV papain-like protease in yeast; 330,000 compounds, 0.19% hits; S. cerevisiae expressing SARS-CoV PLpro, growth rescue; Potency, µM (titrated, usually from 32.9 µM), for the others: at the top dose activity, positive = growth rescue, actives largely listed as activators; calls by dose curve; note: potency is the fitted concentration of half-maximal effect; 0% is about no effect; nearly all actives have a fitted effect of over 55% in size
Shiga inhibitor: inhibitors of Shiga toxin in Vero cells; Vero cells, Shiga toxin protein synthesis inhibition reporter; inhibition, % at 38.7 µM; 290,000 compounds, 9.2% hits; in the data active = inhibition mostly above about 28%, no sharp cut-off; inactive = mostly below about 43%; note: 0% is about no effect
Numbers without * were called inactive; [ ] = remark or other dose. Compounds with a hit are over-represented: about 19% of the library has one in this group of screens. Unless noted, calls come from the whole dose curve; as a rule, active = well fitted curve in the direction sought with a large enough effect; inconclusive = small, poorly fitted or top-dose-only effect, or another doubt; inactive = no such curve, though single readings can be large; an effect the other way counts as inactive or inconclusive.

Screening Cc1cc(OCCn2ccnc2)cc(C)c1Cl returned Pf growth 96h 4%, AMA1 RON2 block 2%, Pf growth 48h inconclusive, Cycloheximide cs 1, SARS PLpro yeast -5% and Shiga inhibitor -5.
`O=C(CSc1ncn[nH]1)c1ccccc1` gave Pf growth 96h 16%, AMA1 RON2 block 12%, Pf growth 48h 15%, Cycloheximide cs 17, SARS PLpro yeast -5% and Shiga inhibitor 52*.
Screening O=[N+]([O-])c1ccc(-c2cnc(SC(c3ccccc3)c3ccccc3)[nH]2)cc1 returned Pf growth 96h 7.4µM*, AMA1 RON2 block inconclusive, Pf growth 48h inconclusive, Cycloheximide cs -2, SARS PLpro yeast -35% and Shiga inhibitor -9.
`Cc1ccc(/C=C/C(=O)c2ccccc2O)cc1` gave Pf growth 96h 24%, AMA1 RON2 block inconclusive, Pf growth 48h 52%, Cycloheximide cs 40*, SARS PLpro yeast 2% and Shiga inhibitor 88*.
Screening CCOC(=O)NC(=O)/C(C#N)=C/c1ccc(N(C)C)cc1 returned Pf growth 96h 36%, AMA1 RON2 block -8%, Pf growth 48h 159%, Cycloheximide cs 36*, SARS PLpro yeast -2% and Shiga inhibitor 30.
CCCN1CCC(=O)N([C@H](CSc2ccc(C)cc2)c2ccccc2)CC1 was read as Pf growth 96h inconclusive, AMA1 RON2 block 1%, Pf growth 48h inconclusive, Cycloheximide cs 23*, SARS PLpro yeast 0% and Shiga inhibitor 46*.
For O=S(=O)(c1ccccc1F)N1CCN(CCc2ccccc2)CC1 the results were Pf growth 96h 32%, AMA1 RON2 block -14%, Pf growth 48h 0%, Cycloheximide cs 1, SARS PLpro yeast 3% and Shiga inhibitor 5.
For COc1ccc(NC(=O)Nc2cc3oc4ccccc4c3cc2OC)cc1 the results were Pf growth 96h inconclusive, AMA1 RON2 block -3%, Pf growth 48h 7%, Cycloheximide cs 10, SARS PLpro yeast -16% and Shiga inhibitor -18.
For Cc1ccc(-c2nn3c(C)nnc3c3ccccc23)cc1S(=O)(=O)NCc1ccccc1 the results were Pf growth 96h 8.3µM*, AMA1 RON2 block 3%, Pf growth 48h inconclusive, Cycloheximide cs -3, SARS PLpro yeast -6% and Shiga inhibitor -7.
CC1(C(=O)Nc2cccnc2)Cc2c(-c3cccc(C(F)(F)F)c3)ccnc2O1 (stereo not given) was read as AMA1 RON2 block -5%.
Screening C/C=C/C=C/C(=O)[C@@H]1[C@@H]([C@]2(C)OC(=O)C(C)=C2O)[C@H]2/C(=C(O)/C=C/C=C/C)C(=O)[C@]1(C)C(=O)C2(C)O (stereo not given in full) returned Pf growth 96h 7.4µM*, AMA1 RON2 block -17%, Pf growth 48h -25%, Cycloheximide cs -5, SARS PLpro yeast 1% and Shiga inhibitor 1.
CCOc1cccc(C(=O)Nc2ccc3c(c2)OCCO3)c1 was read as Pf growth 96h 182%, AMA1 RON2 block -6%, Pf growth 48h 252%, Cycloheximide cs 36*, SARS PLpro yeast -5% and Shiga inhibitor 37.
For COc1ccc2c(c1)C1(C)CC(C)(C)N2C(=O)N1c1ccccc1 (stereo not given) the results were Pf growth 96h 10µM*, AMA1 RON2 block -8%, Pf growth 48h inconclusive, Cycloheximide cs -1, SARS PLpro yeast -13% and Shiga inhibitor -17.
`O=C(O)CSc1nc2ccccc2s1` gave Pf growth 96h inconclusive, AMA1 RON2 block 0%, Pf growth 48h 17%, Cycloheximide cs 8, SARS PLpro yeast 0% and Shiga inhibitor 6.
Screening CCOc1ccccc1C(=O)NCC(=O)N(C)Cc1ccccc1C returned Pf growth 96h 13µM*, AMA1 RON2 block 0%, Pf growth 48h 10µM*, Cycloheximide cs -1, SARS PLpro yeast 1% and Shiga inhibitor -3.
Screening Cc1cncc(NCc2cccc(Cl)c2)n1 returned AMA1 RON2 block 34%.
CCOC(=O)Cn1c(CN2CCN(C(c3ccccc3)c3ccccc3)CC2)nc2c1c(=O)n(C)c(=O)n2C was read as Pf growth 96h 1.9µM*, AMA1 RON2 block -9%, Pf growth 48h 4.1µM*, Cycloheximide cs -2, SARS PLpro yeast -8% and Shiga inhibitor 12.
`O=C(COC(=O)CSc1cccc2cccc(Cl)c12)Nc1ncc(C(F)(F)F)cc1Cl` gave Pf growth 96h -5%, AMA1 RON2 block -15%, Pf growth 48h -9%, Cycloheximide cs 7, SARS PLpro yeast -31% and Shiga inhibitor -9.
Screening COc1ccccc1NS(=O)(=O)c1cccc(NC(=O)c2sc3ccccc3c2Cl)c1 returned Pf growth 96h -20%, AMA1 RON2 block -1%, Pf growth 48h 12µM*, Cycloheximide cs 11, SARS PLpro yeast 1% and Shiga inhibitor 21.
Screening CC(=O)N1CCOc2ccc(S(=O)(=O)NC(C)c3ccccc3)cc21 (stereo not given) returned Pf growth 96h 11%, AMA1 RON2 block 11%, Pf growth 48h 17%, Cycloheximide cs 1, SARS PLpro yeast -4% and Shiga inhibitor -2.
COC(c1ccccc1)c1nnc(CCC(=O)NCCCc2ccccc2)o1 (stereo not given) was read as Pf growth 96h inconclusive, AMA1 RON2 block -7%, Pf growth 48h 0%, Cycloheximide cs 17*, SARS PLpro yeast 1% and Shiga inhibitor 23.
For CN(C)c1ccc(/C=C(\C#N)c2ccccc2)cc1 the results were Pf growth 96h 138%, AMA1 RON2 block -30%, Pf growth 48h 350%, Cycloheximide cs 57*, SARS PLpro yeast -2% and Shiga inhibitor 63*.
CCN(CCNC(=O)Cn1c(=O)sc2ccccc21)c1ccccc1 was read as Pf growth 96h -6%, AMA1 RON2 block -15%, Cycloheximide cs 1, SARS PLpro yeast 3% and Shiga inhibitor -41.
CN(C)c1ccc(/C=C(\C#N)C(=O)c2ccccc2)cc1 was read as Pf growth 96h 4%, AMA1 RON2 block 10%, Pf growth 48h 6%, Cycloheximide cs 14*, SARS PLpro yeast -1% and Shiga inhibitor 41.
`N#Cc1ccc(NC(=O)COC(=O)c2cccnc2Cl)cc1` gave AMA1 RON2 block 1%[11.6 µM] and SARS PLpro yeast 5%.
CC(Oc1ccccc1)C(=O)Nc1ccc(S(=O)(=O)N2CCOCC2)cc1 (stereo not given) was read as Pf growth 96h -1%[5.75 µM], AMA1 RON2 block -9%, Pf growth 48h -12%, Cycloheximide cs -1, SARS PLpro yeast 2% and Shiga inhibitor 14.
CC(C)c1ccccc1NC(=O)c1cccc(NC(=O)c2ccccc2)c1 was read as AMA1 RON2 block 15%, Pf growth 48h inconclusive, Cycloheximide cs -3, SARS PLpro yeast -11% and Shiga inhibitor -11.

Screening results (PubChem BioAssay)
